# Test results reported in PubChem BioAssay.
# Calls of active or inactive are those of the source. Unless noted, no rule for the calls is given here.
# Columns and labels:
# [1] = tested on: Wnt5a (protein binding on small-molecule microarray); assay: Wnt5a binders on small-molecule microarray, primary screen, biophysical, 635/667 nm fluorescence (AID 1142); conditions: 635 nm fluorescence, higher = more signal;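 also: fluorescence read at 667 nm with signal to noise per printed feature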
# [2] = cell viability in Huh7 cells, primary screen, cytotoxicity control for HCV replication inhibitor project, CellTiter-Glo luminescence, basal, 48 h (AID 1143); conditions: Huh7 HCV replicon, higher = more signal, called active from +8 up or from −8 down;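 also: Huh7 hepatoma cells carrying a hepatitis C replication reporter with no stimulus; test concentration not given here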
# [3] = P. aeruginosa biofilm formation inhibitors, primary screen, PAO1 strain, BacTiter-Glo luminescence, LB-PBS (AID 1144); conditions: 12 h, higher = more signal
# [4] = CREB reporter modulators without forskolin, primary screen, cell-based, PC12, CRE-LacZ reporter, unstimulated (AID 1145); conditions: no forskolin, luminescence, 4.5 h, higher = more signal, called active from +8 up or from −8 down
# [5] = CREB reporter modulators under forskolin, primary screen, cell-based, PC12, CRE-LacZ reporter, forskolin-stimulated (AID 1146); conditions: luminescence, 4.5 h, higher = more signal, called active from +8 up or from −8 down;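 also: PC12 cells with 6xCRE LacZ reporter stimulated by forskolin 10 µM; beta-galactosidase reporter signal reflecting CREB driven transcription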
# [6] = molecular target: Streptavidin (Streptomyces avidinii) (UniProt P22629); assay: streptavidin binders on small-molecule microarray, primary screen, artefact control for SMM compound annotation, biophysical, 635/667 nm fluorescence (AID 1147); conditions: streptavidin binding, higher = more signal;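 also: signal reflects streptavidin binding to arrayed compounds as a control protein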
# Chain of Streptavidin (Streptomyces avidinii) (P22629 whole entry, looked up): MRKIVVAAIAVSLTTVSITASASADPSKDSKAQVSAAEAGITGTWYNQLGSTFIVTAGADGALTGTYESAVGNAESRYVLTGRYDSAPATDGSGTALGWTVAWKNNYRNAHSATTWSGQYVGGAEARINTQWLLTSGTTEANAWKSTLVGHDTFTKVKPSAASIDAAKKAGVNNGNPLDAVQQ
# [7] = small-molecule binders of probe aInhba, primary screen, biochemical, small-molecule microarray, 635/667 nm fluorescence (AID 1148); conditions: higher = more signal;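 also: score merges 667nm spot fluorescence with signal-to-noise for antibody binding to printed compounds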
# Torsin-1A (Homo sapiens) [8] = molecular target: Torsin-1A (Homo sapiens) (UniProt O14656); assay: torsin A binders from cell lysate, primary screen, small-molecule microarray, wild-type, 635/667 nm (AID 1149); conditions: COS7 hTOR1A-WT lysate, 635 nm fluorescence, higher = more signal
# Chain of Torsin-1A (Homo sapiens) (O14656 whole entry, looked up): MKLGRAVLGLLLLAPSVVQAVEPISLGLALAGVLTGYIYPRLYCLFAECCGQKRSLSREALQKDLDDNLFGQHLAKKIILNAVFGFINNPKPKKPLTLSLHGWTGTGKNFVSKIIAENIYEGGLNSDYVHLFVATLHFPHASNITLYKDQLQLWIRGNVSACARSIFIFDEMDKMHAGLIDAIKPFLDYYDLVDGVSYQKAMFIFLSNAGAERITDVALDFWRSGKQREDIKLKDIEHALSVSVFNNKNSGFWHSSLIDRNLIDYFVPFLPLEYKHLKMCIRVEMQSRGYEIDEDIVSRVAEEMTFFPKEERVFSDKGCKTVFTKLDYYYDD
# Torsin-1A (Homo sapiens) [9] = molecular target: Torsin-1A (Homo sapiens) (UniProt O14656); assay: small-molecule binders of mutant TOR1A in lysate, primary screen, cell lysate, small-molecule microarray, COS7 lysate, 635/667 nm fluorescence (AID 1150); conditions: COS7 hTOR1A mutant lysate, 635 nm fluorescence, higher = more signal;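 also: score pools 667 nm emission and signal to noise measuring lysate protein binding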
# [10] = tested on: Sonic hedgehog protein (Shh); assay: small-molecule binders of Shh protein, primary screen, biochemical, small-molecule microarray, 635/667 nm fluorescence (AID 1151); conditions: small-molecule microarray binding, 635 nm fluorescence; higher = more signal;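 also: Shh protein binding to compounds spotted on small-molecule microarray slides; score combines spot fluorescence intensity with signal-to-noise across triplicate slides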
# [11] = E. coli DRC41 culture turbidity changes, primary screen, E. coli filamentation inducer project, strain DRC41, OD650, 48 h (AID 1152);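 also: E. coli MC1000 strain DRC41 lacking acrAB efflux pump and sulA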; conditions: E. coli DRC41 (acrAB sulA), higher = more signal, called active from +8 up or from −8 down
# [12] = small-molecule binders of probe aLefty1, primary screen, biochemical, small-molecule microarray, 635/667 nm fluorescence (AID 1153); conditions: higher = more signal;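 also: score merges spot fluorescence with signal-to-noise ratio from the scanned slide images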
# [13] = PSAC antagonists in infected red cells, primary screen, cell-based, P. falciparum Indochina, OD700, 1 h (AID 1154); conditions: P. falciparum Indochina infected RBC osmotic lysis, higher = more signal, called active from +8 up or from −8 down
# [14] = PSAC antagonists in infected red cells, primary screen, cell-based, P. falciparum Indochina, OD700, 2 h (AID 1155);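 also: lysis reports solute entry through the parasite surface anion channel PSAC; channel blockers reduce lysis of infected cells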; conditions: P. falciparum Indochina infected erythrocytes, osmotic lysis OD700; higher = more signal, called active from +8 up or from −8 down
# [15] = osmotic lysis modulators in infected erythrocytes, primary screen, PSAC antagonist project, cell-based, P. falciparum Indochina, OD700, 3 h (AID 1156); conditions: higher = more signal, called active from +8 up or from −8 down
# [16] = PSAC antagonists in infected red cells, primary screen, cell-based, P. falciparum Indochina, OD700, 18 h (AID 1157); conditions: P. falciparum Indochina infected erythrocytes, osmotic lysis OD700, 18 h; higher = more signal, called active from +8 up or from −8 down
# [17] = modulators of S6 phosphorylation in cells, primary screen, cell-based, A549, cytoblot, luminescence, serum-stimulated (AID 1158); conditions: A549 phospho-S6 cytoblot, 5 h, higher = more signal;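 also: serum-stimulated A549 lung adenocarcinoma cells; signal is phosphorylated S6 detected by cytoblot immunostaining with HRP secondary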
# [18] = molecular target: NADPH oxidase 2 (Homo sapiens) (UniProt P04839); assay: NOX2-dependent H2O2 signal modulators, primary screen, NOX inhibitor project, cell-based, HEK293-NOX2, PMA-stimulated, Amplex Red fluorescence (AID 1159); conditions: 45 min, higher = more signal, called active from +8 up or from −8 down; also: test concentration not given here
# Chain of NADPH oxidase 2 (Homo sapiens) (P04839 whole entry, looked up): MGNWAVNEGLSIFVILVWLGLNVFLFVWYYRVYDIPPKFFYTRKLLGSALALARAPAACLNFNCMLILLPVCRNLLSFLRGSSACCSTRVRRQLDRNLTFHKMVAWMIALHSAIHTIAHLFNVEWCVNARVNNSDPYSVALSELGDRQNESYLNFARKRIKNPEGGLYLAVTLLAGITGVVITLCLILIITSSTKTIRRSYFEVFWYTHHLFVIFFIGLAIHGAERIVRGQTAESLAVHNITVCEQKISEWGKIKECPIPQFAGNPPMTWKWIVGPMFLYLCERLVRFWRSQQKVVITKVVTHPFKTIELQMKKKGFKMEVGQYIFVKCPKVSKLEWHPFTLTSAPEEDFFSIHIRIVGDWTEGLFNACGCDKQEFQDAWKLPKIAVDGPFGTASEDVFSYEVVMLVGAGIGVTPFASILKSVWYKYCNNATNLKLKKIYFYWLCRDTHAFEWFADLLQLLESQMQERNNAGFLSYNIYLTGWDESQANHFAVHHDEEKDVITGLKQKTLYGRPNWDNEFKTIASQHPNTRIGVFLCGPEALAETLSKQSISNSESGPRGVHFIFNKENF
# [19] = molecular target: NADPH oxidase 4 (Homo sapiens) (UniProt Q9NPH5); assay: NOX4-dependent H2O2 signal modulators, primary screen, NOX inhibitor project, cell-based, HEK293-NOX4, tetracycline-induced, Amplex Red fluorescence (AID 1160); conditions: 45 min, higher = more signal, called active from +8 up or from −8 down
# Chain of NADPH oxidase 4 (Homo sapiens) (Q9NPH5 whole entry, looked up): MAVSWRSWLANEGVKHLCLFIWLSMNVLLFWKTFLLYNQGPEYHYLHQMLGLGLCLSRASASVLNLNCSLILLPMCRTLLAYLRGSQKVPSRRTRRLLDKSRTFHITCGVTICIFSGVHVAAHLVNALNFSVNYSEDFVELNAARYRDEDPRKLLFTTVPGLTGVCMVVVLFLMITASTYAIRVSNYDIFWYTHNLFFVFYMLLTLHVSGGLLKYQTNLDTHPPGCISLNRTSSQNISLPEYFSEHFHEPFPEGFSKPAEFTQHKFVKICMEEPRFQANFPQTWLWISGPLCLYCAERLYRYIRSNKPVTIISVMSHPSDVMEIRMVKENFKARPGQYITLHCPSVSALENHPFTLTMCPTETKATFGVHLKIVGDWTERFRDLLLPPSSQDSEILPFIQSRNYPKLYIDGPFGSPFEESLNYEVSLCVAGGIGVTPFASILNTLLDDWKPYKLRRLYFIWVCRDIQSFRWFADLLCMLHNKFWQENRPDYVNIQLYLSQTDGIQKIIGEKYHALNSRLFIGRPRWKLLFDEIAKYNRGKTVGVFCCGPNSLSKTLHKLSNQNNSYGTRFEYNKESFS
# [20] = molecular target: NADPH oxidase 5 (Homo sapiens) (UniProt Q96PH1); assay: NOX5-dependent H2O2 signal modulators, primary screen, NOX inhibitor project, cell-based, HEK293-NOX5, Amplex Red fluorescence (AID 1161); conditions: HEK293-NOX5, ionomycin, 45 min, higher = more signal
# Chain of NADPH oxidase 5 (Homo sapiens) (Q96PH1 whole entry, looked up): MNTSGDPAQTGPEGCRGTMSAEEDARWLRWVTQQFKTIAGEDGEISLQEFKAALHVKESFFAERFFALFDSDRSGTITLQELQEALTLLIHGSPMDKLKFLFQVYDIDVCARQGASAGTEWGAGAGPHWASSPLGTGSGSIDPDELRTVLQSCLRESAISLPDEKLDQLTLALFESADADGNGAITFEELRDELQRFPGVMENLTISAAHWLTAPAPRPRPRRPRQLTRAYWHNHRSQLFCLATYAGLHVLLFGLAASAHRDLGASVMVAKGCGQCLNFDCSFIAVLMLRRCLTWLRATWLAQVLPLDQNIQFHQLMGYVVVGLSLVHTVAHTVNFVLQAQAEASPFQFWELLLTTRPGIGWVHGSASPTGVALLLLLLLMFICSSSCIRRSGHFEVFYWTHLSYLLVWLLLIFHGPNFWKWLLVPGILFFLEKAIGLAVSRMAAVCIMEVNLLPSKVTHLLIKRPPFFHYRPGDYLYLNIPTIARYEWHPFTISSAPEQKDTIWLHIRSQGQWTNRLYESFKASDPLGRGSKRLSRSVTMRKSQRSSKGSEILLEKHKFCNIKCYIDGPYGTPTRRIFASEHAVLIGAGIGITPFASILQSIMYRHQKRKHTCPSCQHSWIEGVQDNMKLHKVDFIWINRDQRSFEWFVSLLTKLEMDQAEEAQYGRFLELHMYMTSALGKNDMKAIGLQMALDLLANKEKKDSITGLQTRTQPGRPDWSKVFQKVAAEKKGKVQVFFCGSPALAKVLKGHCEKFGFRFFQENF
Compound,composite z-score [1],z-score [2],z-score [3],z-score [4],z-score [5],composite z-score [6],composite z-score [7],composite z-score (Torsin-1A (Homo sapiens) [8]),composite z-score (Torsin-1A (Homo sapiens) [9]),composite z-score [10],z-score [11],composite z-score [12],z-score [13],z-score [14],z-score [15],z-score [16],z-score [17],z-score [18],z-score [19],z-score [20]
CCCN1C(=O)[C@]2(CCC(=O)OC(C)(C)C)N=C(c3ccc(OCCCO)cc3)O[C@@H]2c2ccccc21,0.456,-4.35 (inactive),-0.543 (inactive),0.512 (inactive),-1.44 (inactive),-0.374,0.173,1.51,0.111,1.7,0.239 (inactive),0.26,34.1 (active),36.8 (active),2.57 (inactive),8.76 (active),-0.0347,-3.07 (inactive),-0.483 (inactive),-1.51
N#Cc1ccc(NN2C(C(O)C3CC=CCC3)C=CC3C(=O)N(c4ccccc4)C(=O)C32)cc1 (stereo not given),0.223,0.595 (inactive),-1.34 (inactive),0.629 (inactive),0.516 (inactive),0.126,-0.0131,-0.694,0.202,2.08,-0.411 (inactive),0.364,16.9 (active),3.34 (inactive),0.889 (inactive),1.14 (inactive),-0.723,-1.21 (inactive),-2.27 (inactive),-2.39
O=C1C[C@@](C(=O)NC2CC2)(c2ccc([N+](=O)[O-])cc2)[C@@H](c2ccc(CO)cc2)N1C1CCCCC1,0.755,-5.6 (inactive),-2.4 (inactive),0.118 (inactive),-0.0595 (inactive),-0.124,-0.212,-0.204,0.466,2.18,1.25 (inactive),0.345,1.97 (inactive),-0.0047 (inactive),0.736 (inactive),-0.115 (inactive),3.97,-1.06 (inactive),-3.7 (inactive),-5.08
CCCCC(O)C1C=CC2C(=O)N(c3ccccc3)C(=O)C2N1Nc1ccc([N+](=O)[O-])cc1 (stereo not given),0.044,-3.32 (inactive),-2.08 (inactive),-0.219 (inactive),-0.176 (inactive),0.736,0.215,0.47,0.482,-0.61,0.372 (inactive),0.683,14.2 (active),1.38 (inactive),0.371 (inactive),-1.06 (inactive),0.581,-1.08 (inactive),-1.65 (inactive),-0.302
COC(=O)[C@@]1(Cc2ccc(F)cc2)[C@H]2c3cc(C(=O)N(C)C)n(CCc4ccc(O)c(O)c4)c3C[C@H]2CN1C(=O)c1ccccc1,0.643,0.395 (inactive),-0.0598 (inactive),0.387 (inactive),1.4 (inactive),0.365,0.528,0.411,0.92,-1.67,-0.81 (inactive),0.162,0.183 (inactive),0.194 (inactive),0.248 (inactive),0.494 (inactive),0.407,-0.168 (inactive),-1.31 (inactive),-0.966
CC(C)NC(=O)[C@@H]1c2ccccc2C(=O)N(Cc2ccc(OC(F)(F)F)cc2)[C@H]1c1ccc(CO)cc1,0.663,-1.54 (inactive),-0.294 (inactive),-0.0243 (inactive),0.442 (inactive),0.201,0.618,1.12,0.39,1.81,-0.376 (inactive),1.24,2.18 (inactive),-0.0655 (inactive),2.65 (inactive),0.179 (inactive),-0.065,0.412 (inactive),-0.27 (inactive),1.87
O=C1O[C@H](c2ccccc2)[C@H](c2ccccc2)N2[C@H]1[C@@H](C(=O)O)[C@]1(C(=O)Nc3ccc(C#CCCO)cc31)[C@H]2c1ccc(OCCO)cc1,0.48,-0.33 (inactive),0.982 (inactive),1.17 (inactive),0.147 (inactive),0.468,0.0082,0.865,1.08,0.314,0.761 (inactive),0.154,4.88 (inactive),0.927 (inactive),0.232 (inactive),0.138 (inactive),0.112,1.43 (inactive),1.21 (inactive),0.51
COC(=O)[C@@]1(Cc2ccc(OC)cc2)[C@H]2c3cc(C(=O)N(C)C)[nH]c3C[C@H]2CN1C(=O)c1ccccc1,0.117,0.244 (inactive),0.857 (inactive),0.383 (inactive),-0.289 (inactive),0.226,-0.0645,-0.209,-0.369,-0.814,-0.439 (inactive),-0.0969,5.74 (inactive),0.806 (inactive),0.395 (inactive),0.764 (inactive),-0.38,0.371 (inactive),0.602 (inactive),-1.58
CCOC(=O)C[C@H]1[C@H](OC(=O)Cc2ccc3c(c2)OCO3)[C@@H](NC(=O)c2ccc3ccccc3n2)c2cc(OCCCO)ccc2N1C(=O)Cc1ccc(OC)cc1,0.0586,-1.01 (inactive),-0.885 (inactive),3.29 (inactive),0.637 (inactive),0.417,-0.101,0.509,0.744,0.902,2.14 (inactive),-0.0573,21.8 (active),5.31 (inactive),-0.997 (inactive),0.0217 (inactive),2.03,-1.47 (inactive),0.824 (inactive),0.159
